In the library only some 1.5% were active in any assay of this set; here they are far more common.
MEX-5 binding = C. elegans MEX-5 TCR-2 RNA binding activity; Q9XUB2; hit rate 0.38% among 300,000; AID 1832; MEX-5/FITC-TCR2 RNA binding, fluorescence polarization; hits give low values; activity score (negative = inhibition of binding), % at 10 µM;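 active = inhibition past about -25% in most replicates, and total fluorescence under double the plate's negative control median, limit read from the data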
Bcl-xL primary = blocks human Bcl-xL binding to Bim BH3 peptide; GST-Bcl-xL / FITC-Bim BH3 peptide fluorescence polarization; inhibition, % at 10.9 µM; Q07817; hit rate 0.7% among 320,000;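 active = inhibition above the mean of all tested compounds plus 3 SD, cutoff set per campaign, cut at about 30% in these data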;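 note: inhibitors lower millipolarization by displacing the labeled peptide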
MCL1 BIM primary = MCL1-BIM-BH3 interaction inhibition (human) | GST-MCL1 / FITC-Bim-BH3 fluorescence polarization | inhibition, % at 10.9 µM | hit rate 0.68% among 320,000;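 active = inhibition above the mean inhibition of all tested compounds plus 3 SD, set per campaign, cut at about 40% in these data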;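 note: higher means more loss of mP so more displacement of Bim peptide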
eLon inh = inhibitors of E. coli Lon protease; P0A9M0; purified E. coli Lon protease, fluorescence polarization; inhibition, % at 7.94 µM; hit rate 0.42% among 360,000; AID 602123; in the data active = inhibition above about 13%, passing the limit was not always enough
Target sequence (P0A9M0 whole entry, looked up): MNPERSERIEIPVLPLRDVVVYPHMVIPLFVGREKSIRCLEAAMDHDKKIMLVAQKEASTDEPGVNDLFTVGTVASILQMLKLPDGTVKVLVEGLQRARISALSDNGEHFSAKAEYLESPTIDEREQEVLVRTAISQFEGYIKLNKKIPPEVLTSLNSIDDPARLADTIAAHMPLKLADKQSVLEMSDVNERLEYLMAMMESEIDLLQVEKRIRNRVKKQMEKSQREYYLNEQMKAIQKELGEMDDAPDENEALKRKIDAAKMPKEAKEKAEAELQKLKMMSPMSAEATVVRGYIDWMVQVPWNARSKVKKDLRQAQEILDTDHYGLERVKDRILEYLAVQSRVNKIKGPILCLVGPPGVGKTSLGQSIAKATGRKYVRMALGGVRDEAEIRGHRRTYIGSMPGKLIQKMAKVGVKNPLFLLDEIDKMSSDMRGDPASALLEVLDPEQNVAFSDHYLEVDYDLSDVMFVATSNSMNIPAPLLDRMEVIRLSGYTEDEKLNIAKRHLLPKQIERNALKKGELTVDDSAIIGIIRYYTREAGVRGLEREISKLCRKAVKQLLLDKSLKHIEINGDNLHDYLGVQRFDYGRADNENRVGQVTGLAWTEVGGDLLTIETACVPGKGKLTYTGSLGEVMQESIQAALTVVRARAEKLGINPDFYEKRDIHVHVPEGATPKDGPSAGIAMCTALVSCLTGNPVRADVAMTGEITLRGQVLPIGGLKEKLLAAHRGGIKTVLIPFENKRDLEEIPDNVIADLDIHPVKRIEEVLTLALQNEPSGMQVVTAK
EBV gp42 inh = blocks Epstein-Barr virus glycoprotein 42 binding; AID 1085; Q1HVG2; hit rate 0.42% among 220,000; inhibition, % (tested at 21.74 µM); Fluorescence polarization binding assay, mP read-out; in the data active = inhibition above about 50%
GLD-1 TGE inh = GLD-1-TGE RNA interaction inhibition (C. elegans); Q17339; purified GLD-1 + fluorescein TGE RNA, fluorescence polarization; inhibition, % at 5.96 µM; hit rate 0.44% among 320,000; AID 2280;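 active = percent inhibition above a per-plate cutoff, the plate mean of test compounds plus 3 SD, cut at about 30% in these data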
GLD1 RNA confirm = GLD-1 TGE RNA interaction inhibition, confirmation. shares compounds with GLD-1 TGE inh. GLD-1/FL-TGE RNA fluorescence polarization, biochemical. inhibition, % at 5.96 µM. hit rate 10% among 550. AID 2459;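 active = average inhibition across triplicates above the hit cutoff set in the primary screen, cut at about 32% in these data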
Each line names hits and unclear results; the compound was inactive in the other large screens (follow-up assays come after a bar, where shown).

CCCCC(=O)N(C)c1c(CC)nc2c(OCC(=O)c3ccc(F)cc3)cccn12	none (no result: MEX-5 binding, Bcl-xL primary, MCL1 BIM primary, EBV gp42 inh, GLD-1 TGE inh)
Cc1ccc(NC(=O)CN2CCN(c3ccccn3)CC2)cc1S(=O)(=O)N(C)C	GLD-1 TGE inh 54 | GLD1 RNA confirm inactive
NC(=O)c1ccccc1NC(=O)/C=C/c1ccc(Cl)cc1	GLD-1 TGE inh 56 | GLD1 RNA confirm inactive
COc1ccc(-n2nc(C(=O)NCC(=O)NC3CCCC(C)C3C)c3ccccc3c2=O)cc1 (stereo not drawn)	GLD-1 TGE inh 33 (no result: EBV gp42 inh) | GLD1 RNA confirm inactive
CCn1nc(C)c(Br)c1Nc1ccc(Br)cc1	none
COc1ccccc1C(=O)Nc1ccc(-c2nnn(CC(=O)N3CCN(C(=O)c4ccco4)CC3)n2)cc1	GLD-1 TGE inh 51.4 | GLD1 RNA confirm inactive
CCCCc1ccc(S(=O)(=O)NC(=O)C2(C)CCN2C(=O)CCc2cccs2)cc1 (stereo not drawn)	none (no result: MEX-5 binding, Bcl-xL primary, MCL1 BIM primary, EBV gp42 inh, GLD-1 TGE inh)
Oc1ccc(/C=N/Nc2cc(N3CCCC3)nc(N3CCCC3)n2)cc1	GLD-1 TGE inh 39 | GLD1 RNA confirm 38
O=C(OCC(=O)N1CCN(C(=O)c2ccco2)CC1)c1sc2cc(F)ccc2c1Cl	Bcl-xL primary 60.5, GLD-1 TGE inh 36.1 | GLD1 RNA confirm inactive
COCCNC(=O)c1c(N)n(CCC2=CCCCC2)c2nc3ccccc3nc12	Bcl-xL primary 50, MCL1 BIM primary 52, GLD-1 TGE inh 38 | GLD1 RNA confirm inactive
COCCNC(=O)c1cc2c(=O)n3cccc(C)c3nc2n(Cc2ccncc2)c1=N	none
COc1cccc(OCCNc2cc(N3CCCCC3)ccc2[N+](=O)[O-])c1	GLD-1 TGE inh 59 | GLD1 RNA confirm inactive
Cc1ccc(C)c(S(=O)(=O)N2CCCC2CNC(=O)C(=O)NCCN2CCOCC2)c1 (stereo not drawn)	none (no result: EBV gp42 inh)
Cc1cc(F)ccc1Oc1cc(NN2CCCCC2)c([N+](=O)[O-])cc1[N+](=O)[O-]	none (no result: EBV gp42 inh)
O=C(Nc1cccc(S(=O)(=O)NC2=NCCCCC2)c1)c1cc(-c2ccccc2)nc2ccccc12	none
O=C(c1ccc(=O)[nH]n1)N1CCN(S(=O)(=O)c2ccc(C(F)(F)F)cc2)CC1	none (no result: MEX-5 binding, EBV gp42 inh)
CC1CCC(C(C)C)C(OC(=O)C2=C3c4ccccc4S(=O)(=O)N3CC2)C1 (stereo not drawn)	GLD-1 TGE inh 49 | GLD1 RNA confirm inactive
Cc1cc(NC(=O)c2ccc(F)cc2F)n(-c2nc3ccccc3[nH]2)n1	none
Cc1ccc(-c2nn(-c3ccc(F)cc3)cc2C(=O)N(C)CC(=O)Nc2ccc(N3CCOCC3)cc2)cc1	none (no result: EBV gp42 inh)
O=C(O)Cn1c2c(c3ccccc31)CCCC2	Bcl-xL primary 39, MCL1 BIM primary 48, GLD-1 TGE inh 33 | GLD1 RNA confirm inactive
CCN(C)C1CN(Cc2cn(Cc3ccccc3)nn2)S(=O)(=O)C1 (stereo not drawn)	none (no result: MEX-5 binding, Bcl-xL primary, MCL1 BIM primary, EBV gp42 inh, GLD-1 TGE inh)
Cc1nn2c(NCCCN(C)C)c3c(nc2c1-c1ccccc1)CCC3	GLD-1 TGE inh 31 | GLD1 RNA confirm inactive
COc1ccc(CN2C(=O)CN=C2Nc2cc(C)ccc2C)cc1	GLD-1 TGE inh 33 | GLD1 RNA confirm inactive
CCN(CC)CCNC(C(=O)Nc1cc(C(F)(F)F)ccc1Cl)c1ccccc1 (stereo not drawn)	GLD-1 TGE inh 35.2 | GLD1 RNA confirm inactive
CC(=O)Nc1cccc(C(=O)NC2CCCc3c2cnn3-c2cc(C)cc(C)c2)c1 (stereo not drawn)	GLD-1 TGE inh 57.7 (no result: EBV gp42 inh) | GLD1 RNA confirm inactive
COc1cccc(C(=O)NN2CC(O)=C(c3nc4ccccc4s3)C2=N)c1	GLD-1 TGE inh 30.8 | GLD1 RNA confirm inactive
CC1(C)CC(=O)C2=C(C1)Nc1ccccc1NC2c1ccc(F)cc1 (stereo not drawn)	Bcl-xL primary 46.1, MCL1 BIM primary 45.2, GLD-1 TGE inh 34.8 (no result: EBV gp42 inh) | GLD1 RNA confirm inactive
CCOC(=O)c1c(NC(=O)COC(=O)c2cccnc2OCC)sc(C(=O)N(CC)CC)c1C	none (no result: MEX-5 binding, Bcl-xL primary, MCL1 BIM primary, EBV gp42 inh)
Cc1ccc(CS(=O)(=O)Cc2ccc(C(=O)NC3CC3)o2)cc1	GLD-1 TGE inh 33.0 (no result: EBV gp42 inh) | GLD1 RNA confirm inactive
Oc1nc(Nc2ccc(F)cc2)sc1/C=C1\C=Nc2ccccc21	none
C[C@]12CCC3c4ccc(OCC(=O)O)cc4CCC3C1CCC2=O (stereo partly drawn)	none
O=c1[nH]c(=S)[nH]c2c1C(c1ccc(Cl)cc1)OC(CCc1ccccc1)C2 (stereo not drawn)	none (no result: MEX-5 binding, Bcl-xL primary, MCL1 BIM primary, EBV gp42 inh, GLD-1 TGE inh)
CC(C)CN(C(=O)C1=NN(c2ccccc2)C(=O)CC1)c1c(N)n(Cc2ccccc2)c(=O)[nH]c1=O	none (no result: MEX-5 binding, EBV gp42 inh)
CCN1CCN(C(=S)c2ccc([N+](=O)[O-])cc2)CC1	none
CC(C)/C=C/C(=O)N1CCC(N2CCC(C(=O)NCc3ccccn3)CC2)CC1	GLD-1 TGE inh 35 (no result: EBV gp42 inh) | GLD1 RNA confirm inactive
O=[N+]([O-])c1cc([N+](=O)[O-])c(Oc2ccc(Br)cc2Br)cc1NN1CCCCC1	GLD-1 TGE inh 100 (no result: EBV gp42 inh) | GLD1 RNA confirm inactive
COC(=O)c1c(N2C(=O)CC(Sc3ncccc3C(=O)O)C2=O)sc(C)c1C (stereo not drawn)	none
N#CC1=C2N=C(N)c3ccccc3N2C2=C(C(=O)CCC2)C1c1cccc(Cl)c1 (stereo not drawn)	GLD-1 TGE inh 47.9 | GLD1 RNA confirm inactive
COc1ccc(Cl)cc1N=Cc1c(O)c2ccccc2oc1=O	none (no result: EBV gp42 inh)
Nc1c(-c2cccc([N+](=O)[O-])c2)nc2ccccn12	GLD-1 TGE inh 32.0 | GLD1 RNA confirm 43.4
O=C(CNS(=O)(=O)c1ccc([N+](=O)[O-])cc1)N/N=C\c1ccc(O)cc1	none (no result: EBV gp42 inh)
CN1CC2=Cc3ccccc3OC23Oc2ccccc2C=C3C1	GLD-1 TGE inh 33 | GLD1 RNA confirm 39
CCN1C(=O)N/C(=C/c2ccc(C)o2)C1=O	GLD-1 TGE inh 43 | GLD1 RNA confirm inactive
COc1ccc(CN2CC(=O)N3[C@H]4c5cc(C)ccc5OC[C@@H]4[C@H](c4ccccc4)[C@]3(C)C2=O)cc1	GLD-1 TGE inh 33 (no result: MEX-5 binding, Bcl-xL primary, MCL1 BIM primary, EBV gp42 inh) | GLD1 RNA confirm inactive
Cn1cc(/C=N\O)nc2c(=O)n(-c3ccccc3)c(=O)nc1-2	Bcl-xL primary 36.4, GLD-1 TGE inh 35.2 | GLD1 RNA confirm inactive
CCOC(=O)C1=C(O)c2ccccc2C(=O)/C1=C\c1ccc(CC)cc1	GLD-1 TGE inh 38 | GLD1 RNA confirm inactive
CS(=O)(=O)N(CC(=O)Nc1cc(Cl)ccc1Cl)c1ccccc1	none
COc1ccc(OC)c(Nc2cc3ccccc3c(=O)[nH]2)c1	GLD-1 TGE inh 42 (no result: EBV gp42 inh) | GLD1 RNA confirm inactive
O=C(NCCCN1CCCC1=O)c1cn(-c2ccccc2)nc1-c1ccccc1	none (no result: EBV gp42 inh)
Cc1ccccc1OC(=O)C1C(c2ccccc2)C(C(=O)O)C1c1ccccc1 (stereo not drawn)	GLD-1 TGE inh 39 | GLD1 RNA confirm inactive
Cc1noc(C)c1S(=O)(=O)N(CC(=O)NCCc1ccccc1)c1ccc(C(C)C)cc1	GLD-1 TGE inh 48 (no result: EBV gp42 inh) | GLD1 RNA confirm inactive
CCOC1=C2[C@@H](CN(S(=O)(=O)c3ccc(C)cc3)[C@H]2c2cccc3ccccc23)[C@H]2C(=O)N(C3CCCCC3)C(=O)[C@H]2C1	none (no result: MEX-5 binding, Bcl-xL primary, MCL1 BIM primary, EBV gp42 inh, GLD-1 TGE inh)
CC(C)CCN(C)C1CCN(C(=O)Nc2c(F)cccc2F)CC1	Bcl-xL primary 37, GLD-1 TGE inh 35 | GLD1 RNA confirm inactive
CCC1CCc2sc(C(=O)NCC(c3ccc(OC)cc3)N3CCCC3)cc2C1 (stereo not drawn)	GLD-1 TGE inh 48.7 (no result: EBV gp42 inh) | GLD1 RNA confirm inactive
